Experiment [1] has as its target T1, Hexokinase-4 (Homo sapiens) + Glucokinase regulatory protein (Homo sapiens) (UniProt P35557+Q14397). The experiment is described as follows: qHTS assay for inhibitors of recombinant human GCK-GKRP interaction: Diaphorase-coupled assay (AID 743205). The method, boiled down:
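A kinetic fluorescence read (Ex 525/Em 590 nm, every minute for 30 minutes) tracked resorufin from a G6PDH-diaphorase coupled GCK reaction. It contained 10 nM GST-GCK, 10 nM FLAG-GKRP, 5 mM glucose, 0.4 mM ATP in Hepes pH 7.6. Normalized to with/without-enzyme DMSO controls.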
On the technique in general: qHTS replaces the single test concentration by a dilution series.

Experiment [2] concerns the target T1, Hexokinase-4 (Homo sapiens) + Glucokinase regulatory protein (Homo sapiens). The experiment is described as follows: qHTS assay for inhibitors of recombinant human GCK-GKRP interaction: ADP-Glo assay (AID 743206).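 Further: plate controls were DMSO plus enzyme for no effect and no enzyme for full effect.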 An outline of the steps:
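Pin-transferred compounds meet a 15 nM GST-GCK/15 nM FLAG-GKRP/2 uM S6P mix (dispense concentrations). ATP is then added to 0.4 mM final with 5 mM glucose, and the reaction runs 60 min at room temperature. ADP is quantified luminescently.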

For experiment [3] the target is unchanged. The experiment is described as follows: qHTS assay for inhibitors of recombinant human GCK-GKRP interaction: HTRF assay (AID 743207).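 Further: 0% = DMSO with GCK present and -100% = DMSO wells lacking GCK.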 The method, boiled down:
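After 60 min equilibration at room temperature with anti-FLAG XL665 and anti-GST antibodies, FRET ratio (665/615 nm, excitation 320 nm) was read. Proteins: GST-GCK and FLAG-GKRP, each 5 nM, plus 2 uM S6P, pH 7.1 buffer; GCK-free wells define minimum signal.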

Experiment [4] is described as follows: qHTS Assay for Identifying Gametocytocidal Compounds (AID 743244). Further: potency means the concentration at half of the fitted maximal effect.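 On max response: on the % scale 0 is the no-effect control and ±100 the full control effect; actives lower the fluorescent signal which means gametocytes are killed.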 The conditions noted are these: P. falciparum 3D7 stage III-V gametocytes, alamarBlue, 72 h; max response: stronger effect = lower value. An outline of the steps:
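Compounds are pinned into medium, gametocytes (stage III–V, 3D7, 20,000 cells/well) added, and plates held 72 h at 37 °C in 5% CO2. AlamarBlue follows for 24 h before fluorescence reading.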

The nature of experiment [5]: qHTS assay for measurement of the activity of small molecule inhibitors on Zika virus induced Caspase-3 activity in human iPSC derived neural progenitor cells (hNPCs) (AID 1224857). Further: % of control where 0% means no effect; nearly all actives have a fitted effect of over 65% in size. The method, boiled down: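 Pretreat hNPCs with compound 1 h; infect ZIKV 2 FFU/cell; 6 h 37 C, 5% CO2; Caspase-Glo 3/7, 30 min RT; luminescence; normalize to no-virus and virus-only wells.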

Experiment [6] is described as follows: qHTS assay for measurement of the activity of small molecule inhibitors on Zika virus induced Caspase-3 activity in human astrocytoma cells (AID 1224859).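 Further: plate controls were ZIKV-infected untreated cells for no effect and uninfected cells for full effect.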 An outline of the steps: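 Human SNB-19 astrocytoma cells in RPMI 1640 with 10% FBS receive compound one hour ahead of Zika virus at 2 FFU/cell. After 6 h infection, caspase-3/7 activity is detected by Caspase-Glo luminescence.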

The nature of experiment [7]: qHTS assay to identify small molecule inhibitors of chordoma cells - UCH-1 (AID 1259355). Further: nearly all actives have a fitted effect of over 55% in size. Further: potency means the concentration at half of the fitted maximal effect. An outline of the steps: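 A 48hr growth-inhibition format: each drug tested at 15 concentrations together with added auranofin, camptothecin, doxorubicin, rubitecan and topotecan, with cell viability quantified as CellTiter-Glo luminescence.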
Experiment [8] can be described thus: qHTS assay to identify small molecule inhibitors of chordoma cells - UCH-2 (AID 1259356). Further: potency means the concentration at half of the fitted maximal effect.
The nature of experiment [9]: qHTS profiling for inhibitors of Plasmodium falciparum (3D7) proliferation (AID 743322; call rule not given here;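 further: infected erythrocytes exposed to compound for 72 h before lysis; 100% = DMSO vehicle wells and 0% = 0.29 µM artemisinin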). The conditions noted are these: P. falciparum 3D7 proliferation; at 28.7 µM (top of the series) unless noted. The method, boiled down:
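Parasite DNA was quantified by SYBR Green I fluorescence (ex 485, em 535 nm) after overnight lysis in saponin/Triton buffer at room temperature. Cultures at 0.3% parasitemia and 2.5% hematocrit were first exposed to compound for 72 h at 37 C; signals were normalised to artemisinin (0.29 uM) and vehicle wells.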

Experiment [10] in a line: qHTS profiling for inhibitors of Plasmodium falciparum (DD2) proliferation (AID 743323; call rule not given here). The conditions noted are these: lower = more inhibition; at 28.7 µM (top of the series) unless noted. The method, boiled down:
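SYBR Green fluorescence (ex 485, em 535 nm) of lysed cultures gives parasite DNA content; wells normalized to artemisinin (0.29 uM) and DMSO controls. Infected red cells: 0.3% parasitemia, 2.5% hematocrit, 72 h, 37 C.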

Each structure is given as a SMILES string. “And” between values parts separate entries of the source, which are not always exact repeats. Equal values may be shown once. Records with an inconclusive call do not appear. The source made the active and inactive calls. Unless noted, the call rests on the fitted dose curve; in most records, active means well fitted curve in the direction sought with a large enough effect; inconclusive means small, poorly fitted or top-dose-only effect, or another doubt; inactive means no such curve, though single readings can be large; an effect the other way counts as inactive or inconclusive.

T1 sequence (P35557 whole entry, looked up): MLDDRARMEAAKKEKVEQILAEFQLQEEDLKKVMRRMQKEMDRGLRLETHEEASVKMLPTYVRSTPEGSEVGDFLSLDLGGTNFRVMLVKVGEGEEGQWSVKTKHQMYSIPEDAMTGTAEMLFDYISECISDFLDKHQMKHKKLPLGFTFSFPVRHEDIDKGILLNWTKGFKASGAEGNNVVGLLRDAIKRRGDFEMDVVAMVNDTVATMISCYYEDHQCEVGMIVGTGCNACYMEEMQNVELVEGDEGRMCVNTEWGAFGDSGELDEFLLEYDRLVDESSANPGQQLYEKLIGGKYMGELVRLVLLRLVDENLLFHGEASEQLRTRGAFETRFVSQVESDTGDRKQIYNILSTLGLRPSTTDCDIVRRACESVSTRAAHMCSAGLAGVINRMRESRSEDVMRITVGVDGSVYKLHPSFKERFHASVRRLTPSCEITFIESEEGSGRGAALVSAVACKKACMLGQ
T1 sequence (Q14397 whole entry, looked up): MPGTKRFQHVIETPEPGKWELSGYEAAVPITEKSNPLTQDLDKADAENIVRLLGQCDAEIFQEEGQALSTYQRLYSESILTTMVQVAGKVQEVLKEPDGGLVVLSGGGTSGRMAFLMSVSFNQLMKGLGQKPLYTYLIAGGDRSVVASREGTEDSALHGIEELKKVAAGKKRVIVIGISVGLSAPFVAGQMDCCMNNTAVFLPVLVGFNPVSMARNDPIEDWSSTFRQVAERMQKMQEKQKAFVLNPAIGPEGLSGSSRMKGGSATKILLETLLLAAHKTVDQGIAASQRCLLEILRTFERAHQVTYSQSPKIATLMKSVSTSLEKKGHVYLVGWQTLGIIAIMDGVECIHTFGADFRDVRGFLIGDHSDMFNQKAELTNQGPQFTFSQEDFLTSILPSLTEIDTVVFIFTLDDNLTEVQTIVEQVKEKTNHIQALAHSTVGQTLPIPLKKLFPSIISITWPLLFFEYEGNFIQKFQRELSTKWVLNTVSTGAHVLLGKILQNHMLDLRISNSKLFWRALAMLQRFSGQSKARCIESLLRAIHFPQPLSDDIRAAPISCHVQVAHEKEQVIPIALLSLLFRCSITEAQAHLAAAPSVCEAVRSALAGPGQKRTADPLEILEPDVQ

With `CC(=O)[C@]1(O)Cc2c(O)c3c(c(O)c2[C@@H](O[C@H]2C[C@H](N)[C@H](O)[C@H](C)O2)C1)C(=O)c1ccccc1C3=O`, the outcome in experiment [1], in experiment [2], in [5] and in experiment [6] was inactive. For the same compound, the Potency entry in experiment [3] was “inactive”. Further, the Potency in [4] is 6.31 µM (active) and 1.12 µM (active); in experiment [7], 0.794 µM (active); in [8] it was 1.16 µM (active).

For `C[n+]1cc2c3c(ccc2c2ccc4cc5c(cc4c21)OCO5)OCO3`, the result in experiment [1], in [2], in [5] and in experiment [6] was inactive. Further, the Potency entry in experiment [3] was “inactive”. The figures for the Potency in [4], in [7] and in experiment [8] were 3.16 µM (active), 12.6 µM (active) and 13 µM (active), respectively.

`CN(C)CC/C=C1\c2ccccc2COc2ccccc21`: the result in experiment [1], in [2], in experiment [5] and in experiment [6] was inactive. The Potency result in experiment [3], in experiment [7] and in experiment [8] was “inactive” in each case. In addition, in experiment [4], the max response is 1.05% (inactive) and 7.48% (inactive). The same compound returned a remaining parasite growth % (stronger effect = lower value) in experiment [9] of 96.2% [at 9.63 µM]. This compound also had an activity, percent of control in [10] of 49.5% [at 9.63 µM].

For `COc1ccc2c(c1OC)C(=O)O[C@@H]2[C@H]1c2c(cc3c(c2OC)OCO3)CCN1C`, the result in [1], in experiment [2], in experiment [5] and in [6] was inactive. Also, the Potency entry in [3], in experiment [7] and in experiment [8] was “inactive” in each case. In addition, in [4], the max response is -4.58% (inactive) and 10.4% (inactive).

Consider `CN(C)CCOC(=O)COc1ccc(Cl)cc1`, for which the result in [1], in experiment [2], in experiment [5] and in [6] was inactive. The Potency entry in experiment [3], in [7] and in experiment [8] was “inactive” throughout. Further, the max response in experiment [4] is 11% (inactive) and 8.28% (inactive).

`C[C@H](CS)C(=O)N1CCC[C@H]1C(=O)O`: the outcome in [1], in experiment [2], in [5] and in experiment [6] was inactive. Moreover, the Potency entry in experiment [3], in experiment [7] and in [8] was “inactive” each time. For the same compound, in experiment [4], the max response was -9.05% (inactive) and 12% (inactive).

On to `O=C(O)CP(=O)(O)O`, for which the result in experiment [1], in experiment [2], in experiment [5] and in [6] was inactive. Further, the Potency result in [3], in experiment [7] and in experiment [8] was “inactive” each time. The max response in experiment [4] was -7.11% (inactive) and 18.5% (inactive).

With `COc1ccc(CCN(C)CCCC(C#N)(c2cc(OC)c(OC)c(OC)c2)C(C)C)cc1OC` (configuration not stated), the outcome in experiment [1], in [2], in [5] and in experiment [6] was inactive. In addition, the Potency entry in experiment [3], in [7] and in [8] was “inactive” throughout. In addition, the max response in [4] is 12.4% (inactive) and 4.11% (inactive).

Take `CC1=NS(=O)(=O)c2cc(Cl)ccc2N1`: the outcome in experiment [1], in experiment [2], in experiment [5] and in experiment [6] was inactive. Further, the Potency entry in [3], in experiment [7] and in experiment [8] was “inactive” each time. Further, the max response in [4] was 4.85% (inactive).

Take `OC(CCN1CCCCC1)(c1ccccc1)C1CCCCC1` (configuration not stated): the outcome in experiment [1], in experiment [2], in experiment [5] and in experiment [6] was inactive. Besides, the Potency entry in experiment [3], in [7] and in [8] was “inactive” each time. The max response in [4] was -12% (inactive) and 9.84% (inactive).

The values above are taken from PubChem BioAssay (NCATS).
